Source: PubChem BioAssay (EPA / NIEHS)
Records with an inconclusive call do not appear. Activity calls are given as the source filed them. The calls were made as follows, unless noted: active = hit-call score of the fitted dose curve at least 0.9, where 1 is the maximum; inactive = score below 0.9.

Columns and labels:
[1] = ACEA_ER_80hr: ACEA Biosciences xCELLigence Real-Time Cell Analysis on Estrogen Receptor Agonism for Proliferation (AID 2282667; active = hit-call score of the fitted dose curve at least 0.9, where 1 is the maximum); settings: T47D proliferation, impedance (xCELLigence), 80 h
Procedure, shortened: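 Real-time impedance growth kinetics of human T-47D breast cells read 80 h after dosing, gain-of-signal fitted relative to DMSO. Compounds: 1:4 serial series, top final concentration 100 uM, n = 2.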

[2] = ATG_CRE_CIS: Attagene CIS-FACTORIAL HepG2 Assay for human cAMP Responsive Element (CRE) binding protein 3 (AID 2282926); settings: HepG2 CRE cis-reporter, Attagene multiplexed mRNA; actives raise or lower the signal
Procedure, shortened: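 Endogenous transcription factor activity read via CRE-regulated reporter transcripts in transfected HepG2 cells. After 24 h exposure, RNA was reverse-transcribed, amplified, fluorescently labelled and sized by capillary electrophoresis; gain or loss fitted against DMSO.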

[3] = target: CCAAT/enhancer-binding protein beta (Homo sapiens) (UniProt P17676); experiment: ATG_C_EBP_CIS: Attagene CIS-FACTORIAL HepG2 Assay for human CCAAT/Enhancer Binding Protein (C/EBP) beta (AID 2282927); settings: HepG2 Attagene cis-factorial transcription factor reporter; actives raise or lower the signal
Sequence of CCAAT/enhancer-binding protein beta (Homo sapiens) (P17676 whole entry, looked up): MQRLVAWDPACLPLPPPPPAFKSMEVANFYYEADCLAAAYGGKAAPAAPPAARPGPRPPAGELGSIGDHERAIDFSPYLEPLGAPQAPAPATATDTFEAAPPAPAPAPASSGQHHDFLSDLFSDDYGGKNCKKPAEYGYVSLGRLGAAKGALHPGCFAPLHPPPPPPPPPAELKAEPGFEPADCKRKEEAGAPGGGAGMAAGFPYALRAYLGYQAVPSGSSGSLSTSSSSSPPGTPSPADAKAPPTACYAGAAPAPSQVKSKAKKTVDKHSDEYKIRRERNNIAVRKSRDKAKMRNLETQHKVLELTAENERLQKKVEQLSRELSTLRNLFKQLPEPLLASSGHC
Procedure, shortened: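 Endogenous transcription factor activity in human liver HepG2 cells is inferred from induction of a CEBPB-linked reporter mRNA. Exposure lasts 24 h; activity is fitted in both directions relative to DMSO.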

[4] = ATG_CMV_CIS: Attagene CIS-FACTORIAL HepG2 Assay for human CMV (Internal Marker) (AID 2282928); settings: HepG2 CMV promoter reporter, transcription factor profiling; actives raise or lower the signal;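 also: endpoint acts as a background internal control marker rather than a target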
Procedure, shortened: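 Reporter transcripts from transfected HepG2 cells are isolated after 24 h of chemical dosing, reverse-transcribed and amplified. Fragments labeled with 6-FAM are cut with HpaI and quantified by capillary electrophoresis; DMSO defines baseline.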

[5] = ATG_DR4_LXR_CIS: Attagene CIS-FACTORIAL HepG2 Assay for human Liver X Receptor (LXR), DR4 submotif (AID 2282929); settings: HepG2 Attagene DR4 cis-reporter, mRNA transcription; actives raise or lower the signal
Procedure, shortened: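 Measures endogenous transcription factor activity via a DR4-driven reporter transcript in human HepG2 cells. Compounds incubated 24 h; mRNA quantified by RT-PCR and capillary electrophoresis, analysed as gain or loss of signal versus DMSO.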

[6] = target: Aryl hydrocarbon receptor (Homo sapiens) (UniProt P35869); experiment: ATG_Ahr_CIS: Attagene CIS-FACTORIAL HepG2 Assay for human Aryl Hydrocarbon Receptor (Ahr) (AID 2282930); settings: HepG2 AhR cis-factorial reporter transcription; actives raise or lower the signal
Sequence of Aryl hydrocarbon receptor (Homo sapiens) (P35869 whole entry, looked up): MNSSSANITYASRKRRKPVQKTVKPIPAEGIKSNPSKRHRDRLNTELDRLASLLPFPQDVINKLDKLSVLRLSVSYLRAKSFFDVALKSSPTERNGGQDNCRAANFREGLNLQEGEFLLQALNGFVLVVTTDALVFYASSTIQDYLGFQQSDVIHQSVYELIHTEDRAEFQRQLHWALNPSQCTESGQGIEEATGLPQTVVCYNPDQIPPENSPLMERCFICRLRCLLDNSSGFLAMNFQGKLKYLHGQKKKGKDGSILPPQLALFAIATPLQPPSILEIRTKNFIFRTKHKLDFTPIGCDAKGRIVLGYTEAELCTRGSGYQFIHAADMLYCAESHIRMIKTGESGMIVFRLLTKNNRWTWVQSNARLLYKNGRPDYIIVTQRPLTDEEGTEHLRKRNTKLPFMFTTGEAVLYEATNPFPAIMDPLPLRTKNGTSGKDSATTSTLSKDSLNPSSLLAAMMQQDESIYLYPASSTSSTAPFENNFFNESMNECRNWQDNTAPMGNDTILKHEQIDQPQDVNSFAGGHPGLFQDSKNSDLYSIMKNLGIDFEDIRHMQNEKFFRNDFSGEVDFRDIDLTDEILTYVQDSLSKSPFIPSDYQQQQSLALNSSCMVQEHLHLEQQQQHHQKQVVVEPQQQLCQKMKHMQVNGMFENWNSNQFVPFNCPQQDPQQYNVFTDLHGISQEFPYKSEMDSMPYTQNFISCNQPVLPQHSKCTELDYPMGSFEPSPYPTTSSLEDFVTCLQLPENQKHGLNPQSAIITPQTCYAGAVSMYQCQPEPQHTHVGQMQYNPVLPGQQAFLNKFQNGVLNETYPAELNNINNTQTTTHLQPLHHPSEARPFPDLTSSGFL
Procedure, shortened: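 Transient MRTU transfection of HepG2 → 24 h compound exposure → total RNA, oligo(dT) RT → PCR, 6-FAM extension, HpaI cut → CE fluorescence. DMSO = baseline; bidirectional curve fit.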

[7] = ATG_AP_1_CIS: Attagene CIS-FACTORIAL HepG2 Assay for human Activator Protein 1 (AP-1) (AID 2282931); settings: HepG2 Attagene cis-factorial AP-1 reporter mRNA; actives raise or lower the signal
Procedure, shortened: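 Bidirectional concentration-response fitting against DMSO controls. Underlying signal: reporter mRNA from cis-promoter constructs in transiently transfected HepG2, measured after 24 h by RT-PCR and capillary electrophoresis.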

[8] = ATG_AP_2_CIS: Attagene CIS-FACTORIAL HepG2 Assay for human Activator Protein 2 (AP-2) (AID 2282932); settings: HepG2 AP-2 cis-reporter, Attagene transcription factor profiling; actives raise or lower the signal
Procedure, shortened: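 Transiently transfected HepG2 cells are exposed to chemical for 24 h. Reporter transcripts are then measured as fluorescence following RT-PCR and capillary separation, and gain- or loss-of-signal is fitted relative to DMSO.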

[9] = ATG_BRE_CIS: Attagene CIS-FACTORIAL HepG2 Assay for human Bone Morphogenetic Protein (BMP) Response Element (BRE) (AID 2282933); settings: HepG2 BMP response element reporter, Attagene transcription factor profiling; actives raise or lower the signal
Procedure, shortened: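 HepG2 cells transiently transfected with CIS reporter units (endogenous TF activity, BMP response element), dosed 24 h. Reporter mRNA quantified by RT-PCR, fluorescent labelling and capillary electrophoresis; bidirectional fit vs DMSO baseline.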

[10] = target: Retinoic acid receptor alpha (Homo sapiens) (UniProt P10276); experiment: ATG_DR5_RAR_CIS: Attagene CIS-FACTORIAL HepG2 Assay for human Retinoic Acid Receptor Alpha (RARE), DR5 submotif (AID 2282934); settings: HepG2 Attagene cis-factorial RARE DR5 reporter, mRNA; actives raise or lower the signal;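 as to AC50: reporter responds to endogenous RAR alpha beta and gamma in HepG2 not RARA alone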
Sequence of Retinoic acid receptor alpha (Homo sapiens) (P10276 whole entry, looked up): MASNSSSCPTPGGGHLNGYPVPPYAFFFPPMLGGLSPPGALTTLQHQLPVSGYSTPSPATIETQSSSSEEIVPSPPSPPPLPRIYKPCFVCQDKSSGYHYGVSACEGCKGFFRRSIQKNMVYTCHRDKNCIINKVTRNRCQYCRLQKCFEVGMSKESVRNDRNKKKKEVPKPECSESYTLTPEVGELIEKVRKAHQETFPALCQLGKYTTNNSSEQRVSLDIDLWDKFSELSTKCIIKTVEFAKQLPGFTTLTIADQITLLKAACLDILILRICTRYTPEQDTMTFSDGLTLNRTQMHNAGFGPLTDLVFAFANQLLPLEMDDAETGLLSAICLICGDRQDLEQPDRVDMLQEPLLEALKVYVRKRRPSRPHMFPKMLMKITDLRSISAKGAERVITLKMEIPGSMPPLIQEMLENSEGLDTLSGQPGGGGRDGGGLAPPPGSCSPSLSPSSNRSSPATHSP
Procedure, shortened: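 Transient MRTU transfection of HepG2; 24 h compound treatment; TriZol RNA, oligo(dT) RT, PCR, FAM labelling, capillary electrophoresis. Bidirectional fit vs DMSO. Endogenous TF activity at DR5 RARE.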

Measured: AC50

COC(OC)(C(=O)c1ccccc1)c1ccccc1
active: [5] 49.8 µM
inactive: all other assays above

CCC1(C)C(=O)N(Cl)C(=O)N1Cl (centres undefined)
active: [2] 27.6 µM | [3] 38.9 µM | [7] 67.4 µM
inactive: all other assays above

C=C(C)C(=O)OCC(O)COc1ccc(C(C)(C)c2ccc(OCC(O)COC(=O)C(=C)C)cc2)cc1 (centres undefined)
active: [7] 63.7 µM | [9] 24.8 µM
inactive: all other assays above

O=C(Cl)c1c(Cl)c(Cl)c(C(=O)Cl)c(Cl)c1Cl
inactive: all assays above

C=CC(=O)OCC(C)OCC(C)OCC(C)OC(=O)C=C (centres undefined)
active: [4] 77.1 µM | [5] 68.8 µM | [7] 73.4 µM
inactive: all other assays above

O=c1c(O)c(-c2ccc(O)cc2O)oc2cc(O)cc(O)c12
active: [1] 47.5 µM | [9] 19.3 µM
inactive: all other assays above

O=C(Oc1ccccc1)c1ccccc1O
inactive: all assays above

COC(Cc1ccccc1)OC
inactive: all assays above

CC(C)CC(=O)OCc1ccccc1
inactive: all assays above

Nc1cccc(N)n1
active: [6] 52.3 µM
inactive: all other assays above

C[Si](C)(C)N[Si](C)(C)C
inactive: all assays above

Nc1ccc(O)c([N+](=O)[O-])c1
active: [6] 13.9 µM
inactive: all other assays above

O=C1CCCCCCCCCCCN1
active: [1] 53.3 µM
inactive: all other assays above

CC/C=C\CCOC(=O)c1ccccc1O
inactive: all assays above

C=C(C)C1CC=C(C)CC1 (centres undefined)
not listed: [10]
inactive: all other assays above

Oc1ccccc1Cc1ccccc1O
active: [5] 114 µM
inactive: all other assays above

COC(C=C(C)CCC=C(C)C)OC
active: [7] 146 µM
inactive: all other assays above

CCCCCCCCCC[N+](C)(CCCCCCCCCC)CCC[Si](OC)(OC)OC
active: [2] 17.5 µM | [3] 18.2 µM | [8] 15.3 µM | [10] 16.9 µM
inactive: all other assays above

CCCCCCCCCCCC(=O)N(C)CC(=O)O
active: [4] 97.5 µM | [5] 97.5 µM
inactive: all other assays above

CC(C)c1cc(C(C)C)cc(C(C)C)c1
inactive: [1] | [2] | [6] | [9]
active: [3] 182 µM | [4] 36 µM | [5] 25.9 µM | [7] 125 µM | [8] 180 µM | [10] 59.5 µM

COc1ccc(C(=O)c2ccccc2)c(O)c1
active: [4] 79.6 µM | [5] 115 µM | [7] 168 µM | [9] 158 µM
inactive: all other assays above

CCc1occc(=O)c1O
active: [6] 65.6 µM
inactive: all other assays above

COc1nccnc1CC(C)C
inactive: all assays above

CCCCC1CCC(=O)O1 (centres undefined)
inactive: all assays above
